Sampled rows, rich in hits. Any-hit rate of the full collection: about 31%.
CYP2C19 inh: blockers of cytochrome P450 2C19 activity – biochemical, luminescence, ADME assay, primary screen; P33261; CYP2C19 Supersomes, luciferin-H EGE luminescence, 30 min; inhibition, % at 5 µM; actives 21% (n = 96,000); AID 778, 2007;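 active means CYP2C19 inhibition above a set limit at 5 µM in the primary screen, cut at about 50% in these data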;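 further: plate controls were negative control wells for no effect and 2.5 mM tranylcypromine positive control for full effect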
CYP2C9 activ: human CYP2C9 activators, primary screen, biochemical, luminescence. Cytochrome P450 2C9 (Homo sapiens), P11712. recombinant CYP2C9, luciferin-H conversion; stronger effect = higher value; factor 1 = untreated enzyme, 0 = blocked. activation factor at 5 µM. actives 1.4% (n = 96,000);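 active means activation factor of 2 or more for CYP2C9 at a 5 µM dose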;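 further: 0 = sulfaphenazole-blocked wells and 1 = vehicle-only wells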
PLAP act: PLAP enzyme activators, biochemical, luminescence, HTS; Alkaline phosphatase, placental type (Homo sapiens), P05187; purified PLAP enzyme, luminescent substrate read-out; stronger effect = higher value; activation fold at 20 µM; actives 1.2% (n = 96,000); AID 696, 2007; in the data active means activation fold above about 2
Target sequence (P05187 whole entry, looked up): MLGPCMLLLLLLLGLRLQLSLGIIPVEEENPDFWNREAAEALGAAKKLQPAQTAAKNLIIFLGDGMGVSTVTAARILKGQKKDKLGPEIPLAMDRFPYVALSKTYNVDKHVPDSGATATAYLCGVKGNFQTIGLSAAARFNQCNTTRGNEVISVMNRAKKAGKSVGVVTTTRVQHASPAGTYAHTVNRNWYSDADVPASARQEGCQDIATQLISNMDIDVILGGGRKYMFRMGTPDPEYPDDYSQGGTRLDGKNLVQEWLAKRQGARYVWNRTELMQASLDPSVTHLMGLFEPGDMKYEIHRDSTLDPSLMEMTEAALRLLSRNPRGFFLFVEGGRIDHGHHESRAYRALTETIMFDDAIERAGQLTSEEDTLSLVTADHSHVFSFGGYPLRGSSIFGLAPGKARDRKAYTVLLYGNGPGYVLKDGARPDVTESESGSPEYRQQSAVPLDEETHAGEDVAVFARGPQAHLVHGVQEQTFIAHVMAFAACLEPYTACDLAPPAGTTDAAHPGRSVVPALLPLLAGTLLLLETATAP
CYP2C9 inhib: blockers of cytochrome P450 2C9 activity – biochemical, luminescence, ADME assay, primary screen | CYP2C9 Supersomes, luciferin-H conversion | actives 20% (n = 96,000) | P11712 | inhibition, % at 5 µM;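 active means blocking of liver enzyme CYP2C9 beyond about 50% at 5 µM, limit read from the data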
CYP2C19 activ: human CYP2C19 activators, primary screen, biochemical, luminescence; Cytochrome P450 2C19 (Homo sapiens), P33261; recombinant CYP2C19, luciferin-H EGE luminescence; stronger effect = higher value; 0 = fully inhibited enzyme, 1 = untreated enzyme; activation factor at 5 µM; 96,000 tested, under 10 active;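 active means activation factor of at least 2 at 5 µM in the primary screen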;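 further: 0 = wells with 2.5 mM tranylcypromine and 1 = vehicle-only wells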
An asterisk follows results filed as active.

SMILES | CYP2C19 inh | CYP2C9 activ | PLAP act | CYP2C9 inhib | CYP2C19 activ
CN(C)S(=O)(=O)c1ccc(N2CCCC2)c(C(=O)Nc2ccc(N3CCOCC3)cc2)c1 | 22.1 | 0.6 | 1.2 | 39.5 | 0.8
O=[N+]([O-])c1cccc(C(=Nc2ccccc2Cl)NO)c1 | 87.4* | 0.4 | 0.9 | 61.7* | 0.1
O=C(NCc1ccc(C(F)(F)F)cc1)C1CC(c2ccccc2[N+](=O)[O-])=NO1 (stereo not given) | 38.1 | 1.8 | 1 | -77.0 | 0.6
c1ccc(C(c2nnnn2C2CCCC2)N2CCCCCC2)nc1 (stereo not given) | 51.9* | 0.5 | 1.7 | 45.6 | 0.5
O=C(NCc1ccc(F)cc1)C1CCN(S(=O)(=O)N2CCC3(CC2)OCCO3)CC1 | 1.7 | 0.8 | 1.3 | 24.7 | 1
CC1=C(C#N)C(NC(=O)c2ccco2)(C(F)(F)F)C(=O)N1 (stereo not given) | 2.5 | 1.2 | 1.1 | -23.0 | 1
CCOC(=O)c1c(NC(=O)CSc2nnc(-c3cccnc3)n2Cc2ccco2)sc(C)c1C | 43.3 | 0.3 | 1.7 | 65.7* | 0.6
CCOC(=O)CSc1nc(N)c(C#N)c(CC(C)C)c1C#N | 9.3 | 0.7 | 0.9 | 28.3 | 0.9
CCCn1nc2cc(C(=O)NCCc3cccs3)ccc2c1OCC | 54.2* | 0.7 | 1.3 | 34.1 | 0.5
CC1(C)C(=O)C2(CCCCC2)C(=O)OC1c1ccc(O)cc1 (stereo not given) | 76.8* | 0.4 | 1 | 59.5* | 0.2
CCN(CC)CCCN1C(=O)C(O)=C(C(=O)c2ccco2)C1c1cc(OC)ccc1OC (stereo not given) | -23.7 | 1.2 | 1 | -16.4 | 1.2
NC(=O)C1(N2CCCCC2)CCN(C(=O)CCCn2c(=O)[nH]c3ccsc3c2=O)CC1 | -2.4 | 0.7 | 1.3 | 29.6 | 1
COc1cccc(CN(Cc2ccco2)C(c2ccc(F)cc2)c2nnnn2C(C)(C)C)c1 (stereo not given) | 44.1 | 0.5 | 1.5 | 50.6* | 0.6
C/C(=N\NC(=O)c1ccc(OC2CCCC2)cc1)c1ccc(C)s1 | 6.9 | 1 | 1 | 3.3 | 0.9
Cc1ccc(N2C(=O)c3ccccc3C2Nc2cccnc2)nc1 (stereo not given) | 16.3 | 1 | 1 | -0.7 | 0.8
COc1ccc(-c2ncncc2-c2csc(C)n2)c(O)c1OC | 63.2* | 0.5 | 1.3 | 51.5* | 0.4
COc1ccc2nc(SCC(=O)N(C)C3CCCCC3)c(C#N)cc2c1 | 37.1 | 1 | 1.3 | 0.5 | 0.6
COC(=O)c1sc(S(=O)(=O)N2CCCCC2C(=O)O)c(C(=O)OC)c1C (stereo not given) | -12.5 | 1.1 | 1.1 | -14.2 | 1.1
Cc1cc(C)n(-c2ccc(C(=O)N3CCc4ccccc43)cc2)n1 | 40.8 | 2* | 1 | -102.6 | 0.6
CCC(=O)Nc1nonc1-c1nc2ccccc2n1CC(C)C | 17.5 | 0.3 | 1.2 | 66.0* | 0.8
Cc1cc2c(=O)n(CC(=O)N3CCN(c4ccc(F)cc4)CC3)cnc2s1 | -4.5 | 1 | 1 | -2.1 | 1
O=C1Cn2c(nc3ccccc32)N1c1cccc(C(F)(F)F)c1 | 59.0* | 0.7 | 0.9 | 31.0 | 0.4
O=C(CN(C(=O)CSc1nc2ccccc2o1)c1cccc(F)c1)NC1CCCCC1 | 74.2* | 0.4 | 1 | 62.6* | 0.3
S=C(c1ccc(N2CCOCC2)cc1)N1CCOCC1 | 8.7 | 0.8 | 1.1 | 18.5 | 0.9
COc1ccc(OCCC(=O)N2CCCCC2)cc1 | 85.3* | 0.9 | 1.1 | 13.7 | 0.1
SMILES | CYP2C19 inh | CYP2C9 activ | PLAP act | CYP2C9 inhib | CYP2C19 activ
O=C(Nc1cc(C(F)(F)F)ccc1N1CCOCC1)c1ccccc1 | 64.4* | 0.9 | 0.9 | 11.4 | 0.4
O=C(NN1CCOCC1)c1cc(-c2cccc(Cl)c2)nc2ccccc12 | 12.9 | 0.9 | 1.2 | 6.8 | 0.9
CCOc1cc(CNc2ncc(-c3ccc(OC)cc3)n2C)ccc1O | 59.4* | 0.5 | 1.6 | 47.2 | 0.4
CCC(C(=O)NC(C)CCc1ccccc1)n1nc(C)n2c(cc3occc32)c1=O (stereo not given) | 70.7* | 0.1 | 1.6 | 87.2* | 0.3
Cc1ccccc1N(C(=O)Cn1nnc(-c2cccs2)n1)C(C(=O)NCCC(C)C)c1ccco1 (stereo not given) | 59.7* | 0.2 | 1.2 | 83.9* | 0.4
Cc1ccc(-n2c(C)c3c(C)nnc(C)c3c2C)cc1 | 57.6* | 1.1 | 1 | -13.5 | 0.4
O=C(CSc1nc2ccccc2c(=O)n1-c1ccccc1)NCc1ccc2c(c1)OCO2 | 18.6 | 0.8 | 1.1 | 18.4 | 0.8
